Assay results published in PubChem BioAssay (Tox21).
A number with no mark means an inactive call. Results filed as inconclusive are left out. Entries that show only a call come without a potency. Active and inactive are the calls of the source. Unless noted, calls follow the shape of the dose curve; as a rule, active = well fitted curve in the direction sought with a large enough effect in the repeat runs; inconclusive = weak or mixed curves; inactive = no such curve, though single readings can be large; an effect the other way counts as inactive or inconclusive.

What was measured:
[1] = A CellTox Green Cytotoxicity Assay to monitor cytotoxicity in HepG2 cells - 0 hour (AID 1224882); also: nearly all actives have a fitted effect of over 35% in size
Method in brief: (§1)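 HepG2 cells were seeded together with the CellTox Green dye at 600 cells/well, left 5 h at 37 C/5% CO2, then given compounds in DMSO. Fluorescence from dye bound to dead-cell DNA was read repeatedly over 40 h of treatment at 37 C.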

[2] = A CellTox Green Cytotoxicity Assay to monitor cytotoxicity in HepG2 cells - 32 hour (AID 1224883); also: nearly all actives have a fitted effect of over 50% in size
Method in brief: as §1

[3] = A CellTox Green Cytotoxicity Assay to monitor cytotoxicity in HEK293 cells - 8 hour (AID 1224884); also: nearly all actives have a fitted effect of over 35% in size
Method in brief: (§2)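 HEK293 cells premixed with CellTox Green dye were seeded at 600 cells/well and left 5 h at 37 C/5% CO2 before pin transfer of 23 nL compound in DMSO. Fluorescence from dye bound to dead-cell DNA was read during 40 h treatment.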

[4] = qHTS RealTime-Glo MT Cell Viability Assay in HepG2 cells - 16 hour (AID 1224885); also: nearly all actives have a fitted effect of over 50% in size
Method in brief: (§3)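 HepG2 suspension premixed with RealTime-Glo reagents is plated at 600 cells per well and left 5 h at 37 C/5% CO2. Compounds in DMSO then go in, and bioluminescence reflecting viable cell number is recorded over 40 h.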

[5] = qHTS RealTime-Glo MT Cell Viability Assay in HEK293 cells - 24 hour (AID 1224886); also: top concentration of the series differs between compounds; nearly all actives have a fitted effect of over 50% in size
Method in brief: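 Reads taken at 0, 8, 16, 24, 32 and 40 h from the same wells. HEK293 cells (600/well) carried RealTime-Glo reagents from seeding, with compound added after a 5 h settle at 37 C.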

[6] = qHTS RealTime-Glo MT Cell Viability Assay in HEK293 cells - 8 hour (AID 1224887); also: top concentration of the series differs between compounds; nearly all actives have a fitted effect of over 50% in size
Method in brief: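 HEK293 cells mixed with RealTime-Glo reagents (NanoLuc plus cell-permeant prosubstrate) at 600 cells/well, preincubated 5 h at 37 C/5% CO2, then given 23 nL compound in DMSO. Nonlytic luminescence from viable cells was read at 0, 8, 16, 24, 32 and 40 h.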

[7] = A CellTox Green Cytotoxicity Assay to monitor cytotoxicity in HEK293 cells - 16 hour (AID 1224888); also: nearly all actives have a fitted effect of over 35% in size
Method in brief: as §2

[8] = qHTS RealTime-Glo MT Cell Viability Assay in HepG2 cells - 0 hour (AID 1224889); also: nearly all actives have a fitted effect of over 50% in size
Method in brief: as §3

[9] = A CellTox Green Cytotoxicity Assay to monitor cytotoxicity in HepG2 cells - 8 hour (AID 1224890); also: nearly all actives have a fitted effect of over 45% in size
Method in brief: as §1

[10] = qHTS assay to identify small molecule antagonists of the estrogen receptor alpha (ER-alpha) signaling pathway using the BG1 cell line in the presence of 0.1 nM 17-beta-estradiol - cell viability counter screen (AID 1259241); also: nearly all actives have a fitted effect of over 40% in size
Method in brief: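 VM7Luc4E2 cells (endogenous full-length ER-alpha, 4xERE-luciferase), cultured 5 days in charcoal-stripped serum, exposed to compounds with 0.1 nM 17beta-estradiol (final) for 22 hr at 37C. Viability read in same wells as live-cell protease fluorescence after 30 min.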

[11] = qHTS assay to identify small molecule antagonists of the androgen receptor (AR) signaling pathway using the MDA cell line in the presence of 0.5 nM R1881 - cell viability counter screen (AID 1259242); also: nearly all actives have a fitted effect of over 45% in size
Method in brief: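 MDA-kb2 cells (human breast carcinoma, stably carrying MMTV-luciferase reporter) were exposed to compounds with 0.5 nM R1881 (final) for 16 hr at 37C, 0% CO2; viability then read as live-cell protease fluorescence (CellTiter-Fluor, 30 min) in the same wells.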

[12] = target: Estrogen receptor (Homo sapiens) (UniProt P03372); test: qHTS assay to identify small molecule antagonists of the estrogen receptor alpha (ER-alpha) signaling pathway using the BG1 cell line in the presence of 0.1 nM 17-beta-estradiol (AID 1259244); also: nearly all actives have a fitted effect of over 50% in size
Estrogen receptor (Homo sapiens), sequence (P03372 whole entry, looked up): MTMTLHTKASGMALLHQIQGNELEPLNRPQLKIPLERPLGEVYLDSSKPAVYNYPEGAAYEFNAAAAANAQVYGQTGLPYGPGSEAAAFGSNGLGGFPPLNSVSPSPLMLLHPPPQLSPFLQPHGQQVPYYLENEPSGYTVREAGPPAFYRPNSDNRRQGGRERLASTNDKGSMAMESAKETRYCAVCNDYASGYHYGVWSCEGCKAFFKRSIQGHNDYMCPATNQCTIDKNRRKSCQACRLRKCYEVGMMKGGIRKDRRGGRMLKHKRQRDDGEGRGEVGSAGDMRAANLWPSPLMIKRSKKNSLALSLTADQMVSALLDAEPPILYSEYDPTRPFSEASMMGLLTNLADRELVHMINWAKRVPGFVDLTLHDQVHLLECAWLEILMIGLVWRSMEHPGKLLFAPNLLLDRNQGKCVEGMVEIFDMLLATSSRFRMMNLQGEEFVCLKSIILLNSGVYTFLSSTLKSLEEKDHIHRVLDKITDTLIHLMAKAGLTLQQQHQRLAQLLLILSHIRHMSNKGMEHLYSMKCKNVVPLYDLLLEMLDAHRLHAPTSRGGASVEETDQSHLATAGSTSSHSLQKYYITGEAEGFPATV
Method in brief: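 VM7Luc4E2 cells (endogenous full-length ER-alpha, stable 4xERE-luciferase) were grown 5 days in phenol red-free medium with charcoal-stripped FBS, then exposed 22 h at 37C to compounds plus 0.1 nM (final) 17beta-estradiol; ONE-Glo luminescence read-out.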

[13] = qHTS assay to identify small molecule HDAC inhibitors (AID 1259364); also: top concentration of the series differs between compounds; nearly all actives have a fitted effect of over 45% in size
Method in brief: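 Wild-type HCT-116 cells were plated overnight, exposed to compounds for 2 h at 37 °C, then given HDAC-Glo class I/II luminogenic reagent for 30 min at room temperature before luminescence was read.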

[14] = qHTS assay to identify small molecule HDAC inhibitors - cell viability counter screen (AID 1259365)
Method in brief: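 Wild-type HCT-116 cells, 1,500/well, cultured overnight, then compound-treated 2 h at 37 C. Viability measured as ATP luminescence with CellTiter-Glo after 30 min at room temperature.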

[15] = qHTS assay to identify small molecule agonists of the sonic hedgehog signaling (Shh) pathway - cell viability counter screen (AID 1259366); also: nearly all actives have a fitted effect of over 50% in size
Method in brief: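 NIH/3T3-derived Gli1-Luc reporter cells, 2,000 per well, received compound after 4 h and were treated about 23 h at 37C. Viability measured in the same wells by CellTiter-Fluor fluorescence after 1 h.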

[16] = qHTS assay to identify small molecule antagonists of the sonic hedgehog signaling (Shh) pathway - cell viability counter screen (AID 1259367); also: nearly all actives have a fitted effect of over 55% in size
Method in brief: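 Using CellTiter-Fluor, viability of Gli1-Luc reporter 3T3 cells is read by fluorescence in the wells used for the Shh luciferase assay. Treatment lasts 23 hr with conditioned medium, then reagent 1 hr at 37C.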

[17] = qHTS assay to identify small molecule agonists of the sonic hedgehog signaling (Shh) pathway (AID 1259368; calls by dose curve; also: series mostly up to about 92 µM; nearly all actives have a fitted effect of over 15% in size)
Method in brief: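 NIH/3T3-derived 3T3Gli1-Luc cells carrying a stably integrated Gli1 response element–firefly luciferase reporter were plated, left 4 hr at 37 C, then given compounds in DMSO for 24 hr. Luminescence was read 30 min after adding luciferase reagent.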

[18] = qHTS assay to identify small molecule antagonists of the sonic hedgehog signaling (Shh) pathway (AID 1259369; calls by dose curve; also: nearly all actives have a fitted effect of over 45% in size; also: potency is read from the fitted curve at half-maximal effect)
Method in brief: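 NIH/3T3-derived 3T3Gli1-Luc cells with stably integrated Gli1-Luc reporter were preincubated 4hr at 37 C, then given compounds in DMSO plus Shh conditioned medium and incubated 24hr. Firefly luciferase luminescence read after 30min reagent at room temperature.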

[19] = qHTS assay to identify small molecule phospholipidosis (PLD) inducers (AID 1259344; active = well fitted curve in the direction sought with a large enough effect; an effect the other way counts as inactive or inconclusive)
Method in brief: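 Fluorescent phospholipid staining (LipidTOX Red) measured by automated microscopy in fixed HepG2 cells after 24 h treatment; nuclei counterstained with Hoechst 33342; amiodarone as reference inducer.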

[20] = target: Androgen receptor (Homo sapiens) (UniProt P10275); test: qHTS assay to identify small molecule antagonists of the androgen receptor (AR) signaling pathway using the MDA cell line in the presence of 0.5 nM R1881 (AID 1259243); also: nearly all actives have a fitted effect of over 50% in size
Androgen receptor (Homo sapiens), sequence (P10275 whole entry, looked up): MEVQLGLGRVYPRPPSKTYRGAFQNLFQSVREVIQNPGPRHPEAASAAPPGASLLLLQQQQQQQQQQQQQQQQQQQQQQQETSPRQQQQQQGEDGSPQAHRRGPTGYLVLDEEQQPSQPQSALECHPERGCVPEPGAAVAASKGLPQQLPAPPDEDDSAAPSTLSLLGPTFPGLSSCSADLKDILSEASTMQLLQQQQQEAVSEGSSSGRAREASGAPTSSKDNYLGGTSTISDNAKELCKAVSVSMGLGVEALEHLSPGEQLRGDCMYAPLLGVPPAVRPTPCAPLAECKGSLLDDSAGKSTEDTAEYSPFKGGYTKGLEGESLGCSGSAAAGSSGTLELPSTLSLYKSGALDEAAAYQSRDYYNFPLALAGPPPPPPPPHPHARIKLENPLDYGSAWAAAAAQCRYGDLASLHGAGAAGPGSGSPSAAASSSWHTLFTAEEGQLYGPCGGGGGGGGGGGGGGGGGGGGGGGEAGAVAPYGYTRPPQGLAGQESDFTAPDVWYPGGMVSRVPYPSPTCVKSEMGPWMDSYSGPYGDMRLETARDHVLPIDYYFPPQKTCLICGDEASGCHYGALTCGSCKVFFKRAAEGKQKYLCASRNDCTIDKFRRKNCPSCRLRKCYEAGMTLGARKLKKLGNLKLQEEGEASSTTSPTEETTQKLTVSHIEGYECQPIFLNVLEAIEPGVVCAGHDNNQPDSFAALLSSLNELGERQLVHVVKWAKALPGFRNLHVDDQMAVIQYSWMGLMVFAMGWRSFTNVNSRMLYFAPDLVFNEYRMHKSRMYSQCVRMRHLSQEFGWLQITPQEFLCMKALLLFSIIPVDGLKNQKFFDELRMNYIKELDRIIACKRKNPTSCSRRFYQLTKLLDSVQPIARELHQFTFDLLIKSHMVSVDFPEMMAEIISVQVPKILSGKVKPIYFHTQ
Method in brief: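 MDA-kb2 human breast carcinoma cells carrying an MMTV-luciferase reporter (AR- and GR-responsive) were plated, rested 5 hr at 37C, dosed with compounds, then stimulated with 0.5 nM R1881 (final) for 16 hr; luminescence was read after ONE-Glo.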

| SMILES | Potency [1] | Potency [2] | outcome [3] | outcome [4] | Potency [5] | Potency [6] | outcome [7] | Potency [8] | outcome [9] | outcome [10] | outcome [11] | outcome [12] | Potency [13] | outcome [14] | Potency [15] | Potency [16] | outcome [17] | Potency [18] | outcome [19] | Potency [20] |
| --- | --- | --- | --- | --- | --- | --- | --- | --- | --- | --- | --- | --- | --- | --- | --- | --- | --- | --- | --- | --- |
| CN1C(C)(C)CC(O)CC1(C)C | inactive | inactive | inactive | inactive | inactive | inactive | inactive | inactive | inactive | inactive | inactive | inactive | inactive | inactive | inactive | inactive | inactive | inactive | – | – |
| CC(C)(N)C#N | inactive | inactive | inactive | inactive | inactive | inactive | inactive | inactive | inactive | inactive | inactive | inactive | inactive | inactive | – | inactive | inactive | inactive | – | – |
| COc1cc(C)nc(-n2nc(C)cc2OC)n1 | inactive | inactive | inactive | inactive | inactive | inactive | inactive | inactive | inactive | inactive | inactive | – | inactive | inactive | inactive | inactive | inactive | inactive | inactive | – |
| [O-][n+]1cccc(CO)c1 | inactive | inactive | inactive | inactive | inactive | inactive | inactive | inactive | inactive | inactive | inactive | – | inactive | inactive | inactive | inactive | inactive | inactive | inactive | – |
| CCOC(=O)c1ccccc1 | inactive | inactive | inactive | inactive | inactive | inactive | inactive | inactive | inactive | inactive | inactive | inactive | inactive | inactive | – | inactive | inactive | inactive | – | – |
| CN(C)CCCCCCN(C)C | inactive | inactive | inactive | inactive | inactive | inactive | inactive | inactive | inactive | – | – | – | inactive | inactive | inactive | inactive | inactive | inactive | – | – |
| O=C1NC(=O)C2CC=CCC12 (stereo not drawn) | inactive | inactive | inactive | inactive | inactive | inactive | inactive | inactive | inactive | inactive | inactive | – | inactive | inactive | – | inactive | inactive | inactive | – | – |
| CO/N=C(\C(=O)N[C@@H]1C(=O)N2C(C(=O)O)=C(CSc3nc(=O)c(O)nn3C)CS[C@H]12)c1csc(N)n1 | inactive | inactive | inactive | inactive | inactive | inactive | inactive | – | inactive | inactive | inactive | inactive | inactive | inactive | inactive | inactive | inactive | inactive | inactive | – |
| O=Cc1cccc(Br)c1 | inactive | inactive | inactive | inactive | inactive | inactive | inactive | inactive | inactive | inactive | inactive | – | inactive | inactive | inactive | inactive | inactive | inactive | – | – |
| CC(=O)c1ccccc1[N+](=O)[O-] | inactive | inactive | inactive | inactive | inactive | inactive | inactive | inactive | inactive | inactive | inactive | – | – | inactive | inactive | inactive | inactive | – | – | – |
| CCOc1ccccc1OCC | inactive | inactive | inactive | inactive | inactive | inactive | inactive | inactive | inactive | inactive | inactive | – | inactive | inactive | inactive | inactive | inactive | inactive | – | – |
| C=C[Si](OC(C)=O)(OC(C)=O)OC(C)=O | inactive | inactive | inactive | inactive | inactive | inactive | inactive | – | inactive | inactive | inactive | – | inactive | inactive | inactive | – | inactive | 30.6 µM (active) | – | inactive |
| O=CN(CCO)CCO | inactive | inactive | inactive | inactive | inactive | inactive | inactive | inactive | inactive | inactive | inactive | – | inactive | inactive | inactive | inactive | inactive | inactive | – | – |
| CC(C)CC(C)(N)C#N (stereo not drawn) | inactive | inactive | inactive | inactive | inactive | inactive | inactive | inactive | inactive | inactive | inactive | – | inactive | inactive | inactive | inactive | inactive | inactive | – | – |
| C=CC(C)(CCC=C(C)C)OC(=O)CC (stereo not drawn) | inactive | inactive | inactive | inactive | inactive | inactive | inactive | inactive | inactive | inactive | inactive | – | – | inactive | inactive | inactive | inactive | inactive | – | – |
| NC(=O)Cc1cccc2ccccc12 | inactive | inactive | inactive | inactive | inactive | inactive | inactive | inactive | inactive | inactive | inactive | – | – | inactive | inactive | inactive | inactive | inactive | – | – |
